According to PubChem BioAssay (NCATS):
Results filed as inconclusive are left out. The source made the active and inactive calls. Calls come from the whole dose curve; as a rule, active = well fitted curve in the direction sought with a large enough effect; inconclusive = small, poorly fitted or top-dose-only effect, or another doubt; inactive = no such curve, though single readings can be large; an effect the other way counts as inactive or inconclusive.

What was measured:
[1] = Viability qHTS for spleen associated tyrosine kinase inhibitor (SYKi) naive MV4-11 cells (AID 1963823); note: nearly all actives have a fitted effect of over 40% in size
Summary of the method: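 Read-out: CellTiter-Glo luminescence. Exposure: 72 hr, 37 C, 5% CO2, 95% humidity. Cells: MV4-11 without SYK inhibitor history, 500/well, qHTS format.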

[2] = Viability qHTS for spleen associated tyrosine kinase inhibitor (SYKi) drug resistant MV4-11 cells (AID 1963824); note: nearly all actives have a fitted effect of over 35% in size
Summary of the method: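 CellTiter-Glo luminescence, read 10 min after reagent addition, reports viability after a 72 hr compound exposure. Cells are an MV4-11 line made resistant to SYK inhibition, seeded at 500 per well onto compound-containing plates.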

[3] = Cellular viability qHTS for adrenocortical cancer (ACC) cell line SW-13 (AID 1963989); details: SW-13 ACC cells viability, CellTiter-Glo, 48 h; activity (max response): hits give low values; note: nearly all actives have a fitted effect of over 65% in size;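 for activity (max response): cells grown in serum-free medium with ITS supplement; % is set by controls: 0 for no effect and ±100 for the full control effect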
Summary of the method: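 Luminescent ATP read-out (CellTiter-Glo, 20 min at room temperature) measured metabolically competent SW-13 cells after 48 h compound treatment. Final concentrations spanned up to 46 uM; bortezomib served as positive control.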

[4] = Cellular viability qHTS for adrenocortical cancer (ACC) cell line NCI-H295R (AID 1963990); note: nearly all actives have a fitted effect of over 60% in size
Summary of the method: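 IC50 and maximal efficacy derive from four-parameter logistic modelling of titration curves, with reads scaled between DMSO-only wells (0%) and doxorubicin hydrochloride (100% inhibition). Compounds spanned up to 46 uM over 48 h.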
Potency is the fitted concentration of half-maximal effect.

CCN(CC)CCOC(=O)C1(c2ccccc2)CCCC1
inactive: Potency [1] | Potency [2] | activity (max response) [3] 8.5% | Potency [4]

CC(=O)Oc1cccc(O)c1
inactive: Potency [1] | Potency [2] | activity (max response) [3] 7.39% | Potency [4]

O=C(CCc1ccc(O)cc1)c1c(O)cc(O)cc1O[C@@H]1O[C@H](CO)[C@@H](O)[C@H](O)[C@H]1O
inactive: Potency [1] | Potency [2] | activity (max response) [3] 0.618% | Potency [4]

Cc1cccc(C)c1NC(=O)CN(CC(=O)O)CC(=O)O
inactive: Potency [1] | Potency [2] | activity (max response) [3] 9.48% | Potency [4]

O=C1NS(=O)(=O)c2ccccc21
inactive: Potency [1] | Potency [2] | activity (max response) [3] 0.607% | Potency [4]

CCCCCCCCCCCCCCCC[n+]1ccccc1
active: Potency [1] 0.668 µM | Potency [2] 0.668 µM | Potency [3] 3.66 µM | Potency [4] 5.8 µM

O=C(NO)c1cnc(N2C[C@H]3C[C@@H]2CN3c2cc(C(F)(F)F)ccn2)nc1
active: Potency [1] 2.35 µM | Potency [2] 2.35 µM | Potency [3] 10 µM | Potency [4] 2.82 µM

CC(C(=O)O)c1ccc2c(c1)[nH]c1ccc(Cl)cc12 (stereo not given)
inactive: Potency [1] | Potency [2] | activity (max response) [3] -19.1% | Potency [4]

C[C@H](NC(=O)CCC(F)(F)F)C(=O)N[C@@H]1C(=O)N(CCO)c2ncccc2-c2ccccc21
inactive: Potency [1] | Potency [2] | activity (max response) [3] -28.7% | Potency [4]

Cn1c(NC[C@@H](N)Cc2ccccc2)nc(-c2ccncc2)c(-c2ccc3ccccc3c2)c1=O
active: Potency [1] 7.42 µM | Potency [2] 6.61 µM | Potency [3] 28.2 µM | Potency [4] 31.6 µM
